Assay outcomes from PubChem.
Only a selection was taken, and hits are over-represented in it overall.
Pf Dd2 inh – blocks in vitro growth of P. falciparum Dd2; P. falciparum Dd2 growth, SYBR Green, 72 h; Potency, µM (highest dose often 28.9 µM), usual class: inhibitors; 4.3% of 120,000 active; active = well fitted inhibition curve with a large enough effect; also: nearly all actives have a fitted effect of over 65% in size
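Infected erythrocytes (Dd2, 0.3% parasitemia, 2.5% hematocrit final) are added to compound in RPMI-1640/Albumax II medium, grown 72 h at 37C in low oxygen, then lysed with saponin/Triton-X containing SYBR Green and read by fluorescence.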
Numbers stand for hits; i = inactive.

SMILES | Pf Dd2 inh
CCOc1ccc(CN2C(=O)c3ccccc3Sc3ccc(C(=O)NCc4ccc5c(c4)OCO5)cc32)cc1 | 10µM
C#CCN(C)C[C@@H]1C=C(C)[C@H](Cc2nnc(-c3ccc(C)cc3)o2)C[C@H]1C(C)C | i
CCOC(=O)C1(Cc2ccccc2)CCCN(S(=O)(=O)c2cccs2)C1 (centres undefined) | i
Cn1cccc1C(=O)N1CCCCCCNC(=O)CC1 | i
CC(C)NC(=O)CC[C@@H]1CNC(=O)[C@@H]2C[C@H](NCc3ccc(CO)o3)CN12 | i
Nc1c(C(=O)Nc2ccccc2Cl)nnn1Cc1cccc(Cl)c1 | 7.1µM
Cc1ccc(CN2C(=O)NC3(CCCN(C(=O)c4cccc(C)c4)C3)C2=O)cc1 (centres undefined) | i
Cc1cc(C)n(CCC(=O)NCC23CCCC=C2N(CC2CC2)C(=O)CC3)n1 (centres undefined) | i
CN1C(=O)C(CC(=O)NCc2noc(-c3c(F)cccc3F)n2)N(C)C1=O (centres undefined) | i
COc1ccc(NC(=O)N[C@H]2[C@H](O)[C@@H](N3CCN(C)CC3)[C@@H]3OC[C@H]2O3)cc1 | i
Cc1ccc(C2Cn3nnc(-c4noc(COc5ccc(F)cc5)n4)c3CO2)cc1 (centres undefined) | i
CCc1c(C)c2ccc3c(c2oc1=O)CN(Cc1ccccc1)CO3 | 1µM
CCOc1cccc(CN2CC[C@H](CNC(=O)NC)[C@H](N(C)C)C2)c1 | i
c1cncc(C2=NOC3(CCN(C4CCCCC4)CC3)C2)c1 | i
O=C1Nc2ccccc2CC12CCN2Cc1ccc(OC(F)(F)F)cc1 (centres undefined) | i
CN1CCC(NC(=O)CCC[C@@H]2[C@H]3CCCN4CCC[C@@H](CN2C)[C@@H]34)CC1 | i
Cc1oc2ccn(Cc3ccccc3F)c(=O)c2c1C(=O)NC1CCCCC1 | i
Cc1ccccc1Cn1c2ccccc2c2cnn(CC(=O)N3CCC(C)CC3)c(=O)c21 | i
CC1CCN(C(=O)c2cnn(-c3ccc(Cl)cc3)c2C2CCN(C(=O)OC(C)(C)C)CC2)CC1 | i
C[C@@H]1CN(C(=O)CCCc2ccccc2)C[C@@]1(O)C1CC1 | i
CCC1CCCCN1CCNC(=O)CCc1cc2ccccc2[nH]c1=O (centres undefined) | i
COCC1CN(C(=O)c2ccc(C)s2)CC12CCOCC2 (centres undefined) | i
COc1ccc(N2CCN(C(=O)c3ccc4c(c3)N(Cc3cc(C)ccc3C)C(=O)c3ccccc3S4=O)CC2)cc1 (centres undefined) | i
O=C1NC(=NC2CCCC2)C2(CCN(CC3CC3)CC2)N1c1cc(F)cc(F)c1 | i
CC(=O)N1CCC(N[C@@H]2C[C@H](Cn3cc(C4CC4)nn3)[C@@H](O)[C@H]2O)CC1 | i
SMILES | Pf Dd2 inh
O=C(CCc1nc(C2CCOC2)no1)NC1CCCCCCC1 (centres undefined) | i
O=C(Nc1ccc(F)cc1)c1csc2c1CCCCC2 | i
COc1ccc(-c2cnc([C@@H]3COCCN3Cc3ccc(C)cc3)[nH]2)cc1 | i
COc1ccc(Nc2ncnc3onc(-c4ccc(Cl)cc4)c23)cc1Cl | i
CC(C)c1noc([C@@H]2C[C@@H](O)CN2Cc2ccc(S(C)(=O)=O)cc2)n1 | i
COc1ccc(-c2cn3cccnc3n2)cc1NC(=O)c1cc(C)cc(C)c1 | 13µM
C=CCNC(=O)N[C@H]1[C@H](O)[C@@H](N2CCN(C)CC2)[C@@H]2OC[C@H]1O2 | i
COc1ccc(OCC(=O)N2CCN(C(=O)c3ccc(OC)c(OC)c3)CC2)cc1 | i
COCc1nc(CCNC(=O)CCC2CCCC2)no1 | i
Cc1cc(C)cc(OCCn2c(CCNC(=O)C3CCCCC3)nc3ccccc32)c1 | i
CC(C)c1ccc(C(=O)N2CC(C(=O)N(C)C)C3(CCOCC3)C2)cc1 (centres undefined) | i
CCOC(=O)c1c(NC(=O)CSc2cn(CCNC(=O)c3ccccc3OC)c3ccccc23)sc2c1CCC2 | 11µM
Cc1c(CC(=O)NC(C)C2CC2)c2c(n1Cc1ccccc1F)CCCC2=O (centres undefined) | 10µM
CCCC(=O)N1Cc2ccccc2CC2(CCN(Cc3ccncc3)C2)C1 (centres undefined) | 11µM
Cc1ccc(NC(=O)C2CCN(C(=O)c3ncn4c3COC(c3ccc(F)cc3)C4)CC2)cc1C (centres undefined) | i
O=C(c1csc2c1CCCC2)N1CCCC(OCc2ccccn2)C1 (centres undefined) | i
COc1ccc(-c2noc(C(=O)O)c2[C@@H](C)NC(=O)Nc2cccnc2)cc1 | i
NCCCCC(=O)N1CCOc2c(O)cc(-c3csc4ccccc34)cc2C1 | 5.01µM
COCC(=O)NC[C@H]1CCN(Cc2sccc2C)C[C@H]1N(C)C | i
CC(=O)N[C@H]1C[C@@H](Cc2cc(CC(C)C)on2)C1(C)C | i
COc1ccc(CN2C[C@H]3CN(C4CCOCC4)C[C@@]3(C(=O)O)C2)cc1O | i
COc1cccc(OCc2cc(C(=O)NC(CO)CO)n[nH]2)c1 | i
Cc1ccc(C(CC(=O)N2CCC(C)CC2)c2cn(C)c3ccccc23)cc1 (centres undefined) | i
COc1ccc(C2=CC(c3ccc(N(C)C)cc3)n3nnnc3N2)cc1 (centres undefined) | i
CCOC(=O)N1CCN(Cc2nc3cc(NC(=O)c4cccc(C)c4)ccc3n2C(C)C)CC1 | 6.31µM
SMILES | Pf Dd2 inh
CCCCC(=O)OC1=C(C(=O)c2ccccc2)N(CCC)S(=O)(=O)c2ccccc21 | i
COc1ccc(-c2cc(-c3ccncc3)c3cncn3c2)cc1 | 11µM
COc1cccc(CNC(=O)N2CC3CC(C2)[C@H]2CCCC(=O)N2C3)c1 (some centres undefined) | i
COc1ccc(C(=O)N[C@@H]2CN(S(C)(=O)=O)C[C@H]2CN(C)C)cc1OC | i
CCOC(=O)c1ccccc1NC(=O)CN1C(=O)CC(c2ccccc2)Sc2ccccc21 (centres undefined) | i
COc1ccc(Nc2ccc3ncn(-c4ccccc4)c(=O)c3n2)cn1 | i
O=C(NCCn1cccn1)c1coc(COc2cccc(C(F)(F)F)c2)n1 | i
COc1ccc2nc3n(c2c1)[C@@H](CNCc1ccc(C(=O)O)cc1)COC3 | i
CS(=O)(=O)N1CCCC1c1noc(CCC(=O)O)n1 (centres undefined) | i
Cc1ccc(-c2ccc3nnc(CNC(=O)C4CCCCC4)n3n2)cc1 | i
NC(=O)C1CCN(C(=O)C[C@@H]2CCNC[C@@H]2Cc2cc(COc3ccccc3)on2)CC1 | i
CCOC(=O)N1CCC(NC(=O)c2ccc(OC3CCN(C(=O)C4CC4)CC3)cc2)CC1 | i
O=C(CC1CCCCN(Cc2ccccc2)C1=O)NC1CCCCCC1 (centres undefined) | i
CC(=O)c1ccc(NC(=O)O[C@@H]2CO[C@H]3[C@@H]2OC[C@@H]3n2nnnc2SCc2ccco2)cc1 | 6.3µM
Cc1cc(C(=O)N[C@@H]2CCC[C@@H](C(=O)NC3CC3)CC(=O)N(C)C2)nn1C | i
CC1=C[C@@H](CN(C)CCO)[C@H](C(C)C)C[C@H]1Cc1nnc(-c2ccccc2F)o1 | 13µM
Cn1cnc(S(=O)(=O)N2CCCC(Cc3noc(-c4ccccc4)n3)C2)c1 (centres undefined) | i
COC(=O)CN1C(=O)[C@@H]2C[C@@H](O)CN2C2(CN(Cc3ccccn3)C2)C1=O | i
CN1C[C@@H](N)C[C@H]1C(=O)N1CCC2(CC1)Nc1ccccc1NC2=O | i
COC(=O)c1ccc(NC(=O)c2c(NCc3cccc(F)c3)sc3c2CCCC3)cc1 | 12.6µM
COC[C@@H]1CN(S(=O)(=O)c2ccc(F)cc2)C[C@H]1c1nc(C)no1 | i
Cc1ccc(CSc2nc3ccncc3n2Cc2nc(-c3ccccc3C)oc2C)cc1 | i
CCn1nccc1C(=O)N1C[C@@H]2CCCN3CCC[C@@H]([C@H]23)[C@H]1CCCC(=O)N1CCOCC1 | i
CC1CCc2c(sc(NC(=O)COc3ccccc3)c2C(=O)Nc2ccccc2Cl)C1 (centres undefined) | i
O=C(C1CCCC1)N1CC2(CCN(C3COC3)CC2)Cc2ccccc21 | i
CC1=C[C@@H](CN2CCOCC2)[C@H](C(C)C)C[C@H]1Cc1nnc(-c2ccccc2)o1 | i
Cc1cc(OCCN2CCOCC2)c(C)c2c1CC[C@@H]([C@H](C)C(=O)NCc1cccnc1)C2 | i
O=c1c2ccccc2nc(/C=C\c2ccc(F)cc2)n1-c1ccccc1F | i
COc1ccccc1OCc1nc2c(n1Cc1ccccc1)C(=O)N(Cc1cccc(Cl)c1)CCN2 | 10µM
